Drawing on PubChem BioAssay, this text covers composite z-score and z-score for four molecules.

The source made the active and inactive calls. Unless noted, the rule behind the calls is not given here.

For test [1], the system named is Wnt5a (protein binding on small-molecule microarray). In words: small molecules binding Wnt5a protein – biophysical, small-molecule microarray, 635/667 nm fluorescence, primary screen (AID 1142).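 Note: fluorescence read at 667 nm with signal to noise per printed feature.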 The following applies: 635 nm fluorescence, higher = more signal.
The nature of test [2]: ATP-based viability of Huh7 replicon cells – cell-based, CellTiter-Glo luminescence, basal, 48 h, cytotoxicity control for HCV replication inhibitor project, primary screen (AID 1143).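 Note: Huh7 hepatoma cells carrying a hepatitis C replication reporter with no stimulus; test concentration not given here.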 Particulars: higher = more signal, called active from +8 up or from −8 down.
The nature of test [3]: Pseudomonas biofilm growth suppression – PAO1 strain, BacTiter-Glo luminescence, LB-PBS, primary screen (AID 1144). The following applies: P. aeruginosa PAO1 biofilm, 12 h, higher = more signal.
Test [4] in a line: basal CRE-LacZ reporter activity in PC12 – cell-based, unstimulated, primary screen (AID 1145). Particulars: no forskolin, luminescence, 4.5 h, higher = more signal, called active from +8 up or from −8 down.
Test [5] is described as follows: forskolin-driven CRE-LacZ activity in PC12 – cell-based, CRE-LacZ reporter, forskolin-stimulated, primary screen (AID 1146).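 Note: PC12 cells with 6xCRE LacZ reporter stimulated by forskolin 10 µM; beta-galactosidase reporter signal reflecting CREB driven transcription.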 The following applies: luminescence, 4.5 h, higher = more signal, called active from +8 up or from −8 down.
Test [6] deals with Streptavidin (Streptomyces avidinii) (UniProt P22629). Nature of the test: compounds binding control protein streptavidin – biophysical, small-molecule microarray, 635/667 nm fluorescence, artefact control for SMM compound annotation, primary screen (AID 1147).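 Note: signal reflects streptavidin binding to arrayed compounds as a control protein.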 Particulars: higher = more signal.
Sequence of Streptavidin (Streptomyces avidinii) (P22629 whole entry, looked up): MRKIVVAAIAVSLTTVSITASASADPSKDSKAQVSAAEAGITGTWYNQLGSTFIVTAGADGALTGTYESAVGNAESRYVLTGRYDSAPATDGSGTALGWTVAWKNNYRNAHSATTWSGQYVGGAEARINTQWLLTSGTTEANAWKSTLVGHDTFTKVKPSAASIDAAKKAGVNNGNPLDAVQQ
Test [7] can be described thus: probe aInhba binding on compound microarray – biochemical, small-molecule microarray, 635/667 nm fluorescence, primary screen (AID 1148).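 Note: score merges 667nm spot fluorescence with signal-to-noise for antibody binding to printed compounds.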 Particulars: higher = more signal.
Test [8] addresses Torsin-1A (Homo sapiens) (UniProt O14656). In words: TOR1A wild-type binding on microarray – cell lysate, small-molecule microarray, lysate, 635/667 nm, primary screen (AID 1149). Particulars: COS7 hTOR1A-WT lysate, 635 nm fluorescence, higher = more signal.
The target is the same in test [9]. Nature of the test: torsin A mutant lysate binding on microarrays – cell lysate, small-molecule microarray, COS7 lysate, 635/667 nm fluorescence, primary screen (AID 1150).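 Note: score pools 667 nm emission and signal to noise measuring lysate protein binding.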 Particulars: COS7 hTOR1A mutant lysate, 635 nm fluorescence, higher = more signal.
The subject of test [10] is Sonic hedgehog protein (Shh). In words: Sonic hedgehog microarray binding compounds – biochemical, small-molecule microarray, 635/667 nm fluorescence, primary screen (AID 1151).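 Note: Shh protein binding to compounds spotted on small-molecule microarray slides; score combines spot fluorescence intensity with signal-to-noise across triplicate slides.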 The following applies: 635 nm fluorescence, higher = more signal.
Test [11] can be described thus: optical density shifts of acrAB sulA E. coli – strain DRC41, OD650, 48 h, E. coli filamentation inducer project, primary screen (AID 1152).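 Note: E. coli MC1000 strain DRC41 lacking acrAB efflux pump and sulA.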 Particulars: higher = more signal, called active from +8 up or from −8 down.
A short description of test [12]: probe aLefty1 binding on compound microarray – biochemical, small-molecule microarray, 635/667 nm fluorescence, primary screen (AID 1153).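 Note: score merges spot fluorescence with signal-to-noise ratio from the scanned slide images.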 Particulars: higher = more signal.
Test [13] is described as follows: plasmodial surface anion channel blockers, osmotic lysis – cell-based, P. falciparum Indochina, OD700, 1 h, primary screen (AID 1154). Particulars: P. falciparum Indochina infected RBC osmotic lysis, higher = more signal, called active from +8 up or from −8 down.
Test [14] is described as follows: plasmodial surface anion channel blockers, osmotic lysis – cell-based, P. falciparum Indochina, OD700, 2 h, primary screen (AID 1155).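 Note: lysis reports solute entry through the parasite surface anion channel PSAC.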 The following applies: P. falciparum Indochina infected erythrocytes, higher = more signal, called active from +8 up or from −8 down.
Test [15] in a line: changes in parasitized red cell lysis, either direction – P. falciparum Indochina, OD700, 3 h, PSAC antagonist project, primary screen (AID 1156). The following applies: P. falciparum-infected erythrocytes, osmotic lysis, higher = more signal, called active from +8 up or from −8 down.
Test [16] can be described thus: plasmodial surface anion channel blockers, osmotic lysis – cell-based, P. falciparum Indochina, OD700, 18 h, primary screen (AID 1157). The following applies: P. falciparum Indochina infected erythrocytes, osmotic lysis OD700, 18 h; higher = more signal, called active from +8 up or from −8 down.
Test [17] in a line: S6 kinase pathway phospho-S6 level changes – cell-based, A549, cytoblot, luminescence, serum-stimulated, primary screen (AID 1158).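 Note: serum-stimulated A549 lung adenocarcinoma cells; signal is phosphorylated S6 detected by cytoblot immunostaining with HRP secondary.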 The following applies: 5 h, higher = more signal.
Test [18] has as its target NADPH oxidase 2 (Homo sapiens) (UniProt P04839). Nature of the test: compounds shifting NOX2 Amplex Red fluorescence – cell-based, HEK293-NOX2, PMA-stimulated, NOX inhibitor project, primary screen (AID 1159). Note: test concentration not given here. Particulars: 45 min, higher = more signal, called active from +8 up or from −8 down.
The target of test [19] is NADPH oxidase 4 (Homo sapiens) (UniProt Q9NPH5). In words: compounds shifting NOX4 Amplex Red fluorescence – cell-based, HEK293-NOX4, tetracycline-induced, NOX inhibitor project, primary screen (AID 1160). The following applies: HEK293-NOX4, Amplex Red H2O2 fluorescence, 45 min; higher = more signal, called active from +8 up or from −8 down.
Sequence of NADPH oxidase 4 (Homo sapiens) (Q9NPH5 whole entry, looked up): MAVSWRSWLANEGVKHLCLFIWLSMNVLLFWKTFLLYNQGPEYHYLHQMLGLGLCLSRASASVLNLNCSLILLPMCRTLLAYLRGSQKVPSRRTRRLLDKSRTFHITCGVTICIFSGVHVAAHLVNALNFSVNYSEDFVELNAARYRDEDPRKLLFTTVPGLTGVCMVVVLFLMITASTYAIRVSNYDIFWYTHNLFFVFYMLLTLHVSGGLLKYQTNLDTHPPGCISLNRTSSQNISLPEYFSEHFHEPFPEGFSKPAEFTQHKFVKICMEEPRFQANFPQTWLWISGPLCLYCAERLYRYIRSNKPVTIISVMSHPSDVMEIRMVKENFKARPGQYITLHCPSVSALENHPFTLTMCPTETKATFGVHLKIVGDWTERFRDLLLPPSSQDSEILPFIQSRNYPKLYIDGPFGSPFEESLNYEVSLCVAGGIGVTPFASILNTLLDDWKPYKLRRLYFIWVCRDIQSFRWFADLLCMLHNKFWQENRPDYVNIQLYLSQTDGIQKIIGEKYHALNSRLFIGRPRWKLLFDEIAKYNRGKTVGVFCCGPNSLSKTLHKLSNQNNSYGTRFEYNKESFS
Test [20] deals with NADPH oxidase 5 (Homo sapiens) (UniProt Q96PH1). Nature of the test: compounds shifting NOX5 Amplex Red fluorescence – cell-based, HEK293-NOX5, NOX inhibitor project, primary screen (AID 1161). The following applies: HEK293-NOX5, ionomycin, 45 min, higher = more signal.
Sequence of NADPH oxidase 5 (Homo sapiens) (Q96PH1 whole entry, looked up): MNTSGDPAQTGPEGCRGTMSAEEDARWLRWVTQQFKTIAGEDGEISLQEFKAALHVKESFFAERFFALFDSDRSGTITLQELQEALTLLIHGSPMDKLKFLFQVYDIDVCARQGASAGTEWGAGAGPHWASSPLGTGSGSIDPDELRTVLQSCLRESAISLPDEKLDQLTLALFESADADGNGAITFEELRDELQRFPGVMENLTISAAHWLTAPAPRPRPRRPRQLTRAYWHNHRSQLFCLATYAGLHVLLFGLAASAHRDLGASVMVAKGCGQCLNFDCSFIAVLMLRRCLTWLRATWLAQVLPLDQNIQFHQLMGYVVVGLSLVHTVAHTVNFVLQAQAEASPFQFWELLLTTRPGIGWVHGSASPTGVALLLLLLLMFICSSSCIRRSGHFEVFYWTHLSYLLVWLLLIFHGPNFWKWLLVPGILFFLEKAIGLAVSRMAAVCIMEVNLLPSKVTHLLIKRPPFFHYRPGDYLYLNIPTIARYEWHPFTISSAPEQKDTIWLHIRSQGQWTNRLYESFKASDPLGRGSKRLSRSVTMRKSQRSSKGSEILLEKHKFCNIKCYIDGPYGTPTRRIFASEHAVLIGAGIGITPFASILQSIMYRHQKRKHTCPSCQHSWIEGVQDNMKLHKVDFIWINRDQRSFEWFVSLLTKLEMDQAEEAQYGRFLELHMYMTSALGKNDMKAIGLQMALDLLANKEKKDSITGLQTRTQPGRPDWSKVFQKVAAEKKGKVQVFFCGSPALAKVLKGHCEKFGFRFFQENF

Sequence of NADPH oxidase 2 (Homo sapiens) (P04839 whole entry, looked up): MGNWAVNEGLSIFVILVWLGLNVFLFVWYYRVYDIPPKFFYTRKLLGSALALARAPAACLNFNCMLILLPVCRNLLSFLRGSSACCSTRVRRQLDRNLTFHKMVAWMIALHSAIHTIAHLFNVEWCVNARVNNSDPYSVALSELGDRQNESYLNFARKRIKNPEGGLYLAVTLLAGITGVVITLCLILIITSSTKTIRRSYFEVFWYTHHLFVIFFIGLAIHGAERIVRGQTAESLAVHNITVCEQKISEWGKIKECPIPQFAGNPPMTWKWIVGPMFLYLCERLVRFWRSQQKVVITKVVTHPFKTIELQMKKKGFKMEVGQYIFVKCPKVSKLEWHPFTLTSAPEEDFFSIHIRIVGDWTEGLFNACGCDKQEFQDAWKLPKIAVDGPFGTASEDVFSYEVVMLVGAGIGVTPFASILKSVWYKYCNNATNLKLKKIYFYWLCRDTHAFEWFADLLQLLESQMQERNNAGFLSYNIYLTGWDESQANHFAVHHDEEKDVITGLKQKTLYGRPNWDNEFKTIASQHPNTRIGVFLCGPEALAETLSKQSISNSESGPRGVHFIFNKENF
Sequence of Torsin-1A (Homo sapiens) (O14656 whole entry, looked up): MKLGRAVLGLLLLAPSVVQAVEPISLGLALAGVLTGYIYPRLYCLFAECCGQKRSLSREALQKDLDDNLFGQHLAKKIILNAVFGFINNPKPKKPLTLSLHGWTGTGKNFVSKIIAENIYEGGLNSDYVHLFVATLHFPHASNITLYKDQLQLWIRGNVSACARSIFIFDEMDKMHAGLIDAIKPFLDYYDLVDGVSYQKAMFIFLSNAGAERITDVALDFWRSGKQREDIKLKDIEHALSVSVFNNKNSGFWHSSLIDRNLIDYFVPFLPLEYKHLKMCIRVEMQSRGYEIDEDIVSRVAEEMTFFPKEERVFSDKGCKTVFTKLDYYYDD

On to `C=CCOc1ccc([C@@H]2CC=C(C(=O)OCC)[C@H](c3cccc(Br)c3)N2S(=O)(=O)c2ccc(C)cc2)cc1`, for which the composite z-score is 0.141 in test [1]; 0.414 in [6]; -0.0831 in [7]; 0.0699 in the test with Torsin-1A (Homo sapiens) [8]; 0.307 with Torsin-1A (Homo sapiens) [9]; 0.0537 in [10]. In test [12], this molecule gave a composite z-score of -0.012. Also, the z-score is -4.43 (inactive) in test [2]; 0.681 (inactive) in test [3]; -0.424 (inactive) in test [4]; 0.165 (inactive) in test [5]; 0.251 (inactive) in [11]; 0.652 (inactive) in test [13]. For the same molecule, the z-score is -0.384 (inactive) in [14]; -0.864 (inactive) in [15]; -2.24 (inactive) in [16]; 1.11 in test [17]; 0.629 (inactive) in [18]; 0.399 (inactive) in test [19]. Further, in test [20], the z-score was -0.0171.

Regarding `COC(=O)[C@@]1(Cc2ccc(OC)cc2)[C@H]2c3cc(C(=O)N4CCCC4)n(CCF)c3C[C@H]2CN1C(=O)c1ccccc1`, the composite z-score in test [1] is 2.55; in test [6], 1.5; in test [7] it was 2.05; with Torsin-1A (Homo sapiens) [8], -0.0089; with Torsin-1A (Homo sapiens) [9], 0.619; in test [10], -0.801. In test [12], this molecule gave a composite z-score of 2.49. For the same molecule, the z-score in test [2] was -2.46 (inactive); in test [3] it was -0.129 (inactive); in test [4] it was 0.972 (inactive); in test [5], 0.325 (inactive); in test [11], -1.28 (inactive); in test [13], 10.4 (active). Also, the z-score in test [14] was 1.42 (inactive); in test [15] it was 2.39 (inactive); in [16] it was 1.13 (inactive); in test [17], 0.181; in test [18], -0.201 (inactive); in [19], -2.52 (inactive). In [20], the z-score was -3.65.

On to `CC(C)C[C@@H]1NC(=O)[C@@]23C(=O)N[C@@H](Cc4ccccc4)C2[C@H](C)[C@@]2(C)O[C@H]2C3/C=C/C/C=C\CNC(=O)[C@@H]2CCCN2C1=O` (stereo not given in full), for which the composite z-score is -0.0917 in test [1]; -0.767 in test [6]; 0.0051 in test [7]; 0.249 with Torsin-1A (Homo sapiens) [8]; 0.0725 in the test with Torsin-1A (Homo sapiens) [9]; 0.468 in test [10]. The same molecule registered a composite z-score in test [12] of -0.234. In addition, the z-score in test [2] is -0.577 (inactive); in test [3], 0.595 (inactive); in [4], 1.12 (inactive); in test [5], -0.2 (inactive); in test [11] it was -0.797 (inactive); in test [13] it was 0.918 (inactive). The z-score is 0.182 (inactive) in test [14]; -0.551 (inactive) in [15]; 0.01 (inactive) in test [16]; 0.226 in [17]; 0.593 (inactive) in test [18]; 1.14 (inactive) in test [19]. In test [20], the z-score came out at 0.579.

As for `COc1ccc([Si](C)(C)[C@@H]2[C@@H](CCO)O[C@]3(C(=O)N(Cc4cccc(N5C(=O)COc6ccccc65)c4)c4ccccc43)[C@H]2C)cc1`, the composite z-score in [1] was -0.0772; in [6], 0.428; in test [7], 0.0633; in the test with Torsin-1A (Homo sapiens) [8], -0.277; with Torsin-1A (Homo sapiens) [9], -0.491; in test [10], 0.45. Also, the composite z-score in [12] was found to be 0.139. The z-score was -7.12 (inactive) in test [2]; -0.17 (inactive) in [3]; 6.98 (inactive) in test [4]; 0.586 (inactive) in test [5]; 0.111 (inactive) in [11]; 3.9 (inactive) in test [13]. In addition, the z-score in test [14] was 3.53 (inactive); in test [15], 0.797 (inactive); in test [16], 2.26 (inactive); in [17], 0.373; in [18], 0.416 (inactive); in [19], 1.36 (inactive). Moreover, in test [20], the z-score was 1.49.
